Reference: PubChem BioAssay (EPA / NIEHS)
Where “and” joins values, the source holds several entries; their conditions need not be identical. Equal values may be shown once. The source holds several records for some structures; these can differ, active in one and inactive in another. Calls of active or inactive are those of the source. The calls were made as follows: active = hit-call score of the fitted dose curve at least 0.9, where 1 is the maximum; inactive = score below 0.9.

The molecules below were run on TIMP metallopeptidase inhibitor 1 (TIMP1), TIMP1 (gene 7076) (assay: BSK_hDFCGF_TIMP1: BioMAP Diversity Plus: hDFCGF Assay for TIMP metallopeptidase inhibitor 1 (TIMP1) Biomarker Activity (AID 2283062)). Conditions: primary human foreskin fibroblasts; actives raise or lower the signal.
Method: BSK_hDFCGF is a cell-based, multiplexed-readout assay that uses foreskin fibroblast, a human skin primary cell, with measurements taken at 24 hours after chemical dosing in a 96-well plate.BSK_hDFCGF_TIMP1 is an assay component measured in the BSK_hDFCGF assay. It measures TIMP-1 antibody related to regulation of gene expression using ELISA technology.Data from the assay component BSK_hDFCGF_TIMP1 was analyzed into 1 assay endpoint. This assay endpoint, BSK_hDFCGF_TIMP1, was analyzed with bidirectional fitting relative to DMSO as the negative control and baseline of activity. Using a type of binding reporter, gain or loss-of-signal activity can be used to understand changes in the signaling as they relate to the gene TIMP1. Furthermore, this assay endpoint can be referred to as a primary readout, because this assay has produced multiple assay endpoints where this one serves a signaling function. To generalize the intended target to other relatable targets, this assay endpoint is annotated to the protease inhibitor intended target family, where the subfamily is metalloproteinase inhibitor.
The levels of cell surface (or secreted, indicated by the prefix "s") biomarker endpoints were measured by ELISA. Overt cytotoxicity to cells in confluent adherent cultures (all systems other than the BT system) was assessed by measuring total protein levels using sulforhodamine B (SRB) staining in parallel cultures at the time of biomarker measurements, indicated as SRB endpoints. For proliferation assays for adherent cell types, individual cell types are cultured at sub-confluence and relative cell numbers quantified by SRB staining at time points optimized for each system (48 h: 3C and CASM3C systems; 72 h: BT and HDF3CGF systems; 96 h: SAg system). SRB was performed by staining cells with 0.1% SRB after fixation with 10% TCA and reading wells at 560 nm.Viability and proliferation of PBMC (T cells) was quantified by Alamar Blue reduction for the SAg and BT systems. For PBMC viability (referred to as PBMC Cytotoxicity within the assay endpoint names), cells were plated (75,000/well in a 96-well plate) and then chemical samples added for 1 h before addition of activators, SEB and TSST-1 (20 ng/mL final concentration each). Cells were incubated for 90 h. Then, Alamar Blue (20 uL/well) (Invitrogen, Cat DAL1100) was added for 6 h, and the plates were read with a fluorescence microplate reader at 546/580 nm (excitation/emission). For PBMC proliferation, cells were plated and activated as above but incubated for only 16 h prior to addition of Alamar Blue. Plates were read after 6 h.
`C=C(C)C(=O)OCCC(F)(F)C(F)(F)C(F)(F)C(F)(F)C(F)(C(F)(F)F)C(F)(F)F` was tested, and the outcome was “inactive”. For `FC(F)(F)C(F)(F)C(F)(F)C(F)(F)C(F)(F)C(F)(F)CCS`, the outcome was “inactive”. With `CCCCC(CC)COP(=O)(O)OCC(CC)CCCC` (stereo not given) the outcome was “inactive” and the AC50 was 30.8 µM (active). `C=CC(=O)OCC(F)(F)C(F)(F)C(F)(F)C(F)(F)C(F)(F)C(F)(F)C(F)(F)F` was tested, and the outcome was “inactive”. For `CC(C)(C)C(=O)CC(=O)C(F)(F)C(F)(F)C(F)(F)F`, the outcome was “inactive”. In the case of `CCN(CC)c1ccc2c(C)cc(=O)oc2c1`, the outcome is reported as “inactive”. For `O=C(Cl)C(F)(F)C(F)(F)C(F)(F)C(F)(F)C(F)(F)C(F)(F)C(F)(F)C(F)(F)F`, the outcome was “inactive”. With `CCCCCCCOC(=O)c1ccccc1C(=O)OCCCCCCC` the outcome was “inactive”. `FC(F)(F)C(F)(F)C(F)(F)C(F)(F)C(F)(F)C(F)(F)C(F)(F)C(F)(F)F` was tested, and the outcome was “inactive”. For `O=C(O)C(F)(F)C(F)(F)C(F)F`, the outcome was “inactive”. With `OCC(F)(F)C(F)(F)C(F)(F)F` the outcome was “inactive”. For `O=C(O)C(F)(F)C(F)(F)C(F)(F)F`, the outcome was “inactive”. `FC(F)(Br)C(F)(F)C(F)(F)C(F)(F)C(F)(F)C(F)(F)Br` was tested, and the outcome was “inactive”. `O[Si](c1ccccc1)(c1ccccc1)c1ccccc1` was tested, and the outcome was “inactive”. In the case of `FC(F)(F)C(F)(F)C(F)(F)C(F)(F)CCI`, the outcome is reported as “inactive”. `C=CC(F)(F)C(F)(F)C(F)(F)C(F)(F)C(F)(F)C(F)(F)C(F)(F)C(F)(F)C=C` was tested, and the outcome was “inactive”. With `COC(=O)CCC(F)(F)C(F)(F)C(F)(F)C(F)(F)F` the outcome was “inactive”. `C=CC(=O)OCC(F)(F)C(F)(F)C(F)(F)C(F)(F)COC(=O)C=C` was tested, and the AC50 was 8.88 µM (active) and 9.2 µM (active). For `O=C(O)C(F)(F)C(F)(F)OC(F)(F)F`, the outcome was “inactive”. In the case of `C=CC/C=C/C/C=C/C/C=C/C`, the outcome is reported as “inactive”. In the case of `FC1CC(F)(F)C(F)(F)C1(F)F` (stereo not given), the outcome is reported as “inactive”. With `O=C(CC(=O)C(F)(F)C(F)(F)F)C(F)(F)F` the outcome was “inactive”. In the case of `O=C(O)C(F)(F)C(F)(F)C(F)(F)C(F)(F)C(F)(F)C(F)(F)C(F)(F)C(F)(F)C(F)(F)C(F)F`, the outcome is reported as “inactive”. With `O=C(O)C(F)(F)C(F)(F)C(F)(F)C(F)(F)C(F)(F)C(F)(F)C(F)(F)C(F)(F)Cl` the AC50 was 30 µM (active) and the outcome was “inactive”. With `CCCCNc1ccccc1` the outcome was “inactive”. `CCc1ccc(C(c2ccc(CC)cc2)C(Cl)Cl)cc1` was tested, and the AC50 was 20 µM (active). In the case of `FC(F)(F)C(F)(F)C(F)(F)C(F)(F)C(F)(F)C(F)(F)C(F)(F)I`, the outcome is reported as “inactive”. `FC(F)(F)C(F)(F)C(F)(F)C(F)(F)C(F)(F)C(F)(F)CC1CO1` (stereo not given) was tested, and the outcome was “inactive”. For `CCc1c(Br)c(Br)c(Br)c(Br)c1Br`, the outcome was “inactive”. With `O=C(O)C=C(C(F)(F)F)C(F)(F)F` the AC50 was 0.967 µM (active) and the outcome was “inactive”. For `CCCCCCOC(=O)c1ccccc1O`, the AC50 was 39.7 µM (active) and 31.2 µM (active). In the case of `FC(F)(F)C(F)(F)C(F)(F)C(F)(F)C(F)(F)C(F)(F)C(F)(F)Br`, the outcome is reported as “inactive”. In the case of `CCO[Si](CCC(F)(F)C(F)(F)C(F)(F)C(F)(F)C(F)(F)C(F)(F)F)(OCC)OCC`, the outcome is reported as “inactive”. In the case of `O=C(O)C(F)(OC(F)(F)C(F)(OC(F)(F)C(F)(OC(F)(F)C(F)(F)C(F)(F)F)C(F)(F)F)C(F)(F)F)C(F)(F)F` (stereo not given), the outcome is reported as “inactive”. For `CCCCCCCCCCCCCCCC[N+](C)(C)Cc1ccccc1`, the AC50 was 1.71 µM (active). For `O=S(=O)(O)C(F)(F)C(F)(F)C(F)(F)C(F)(F)C(F)(F)C(F)(F)C(F)(F)F`, the outcome was “inactive”. In the case of `O=P(O)(O)OCCC(F)(F)C(F)(F)C(F)(F)C(F)(F)C(F)(F)C(F)(F)F`, the outcome is reported as “inactive”.
